Laboratory results reported in the supplement of paper PMC10849652.
About 7,900 targets were measured; listed, in parts, are those with a hit and a random draw of the rest. About 0.6% of all pairs of compound and target were hits.

Columns and labels:
Assay in all cases: log2 fold change, soluble protein after heating vs DMSO (PISA); higher = thermal stabilisation; K562 cells, 10 uM, 30 min; active = over 0.2 and 3.5 SD of the protein, either way, in both replicates (recomputed)
[1] = compound: CC1=C(C=C(C=C1)NC(=O)C2=CC(=CC=C2)C(C)(C)C#N)NC3=CC4=C(C=C3)N=CN(C4=O)C
How it was run: (§1)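 K562 cells at 2×10^6 cells/mL were treated with 10 μM compound for 30 min. Aliquots were heated for 3 min across 48°C-58°C, pooled, and extracted in PBS with 0.5% NP-40 at 4°C; soluble protein was the supernatant after 21,000xg for 90 min. Soluble protein was quantified by TMTpro 16plex LC-MS/MS with channel sums equalised, and reported as log2 fold change in thermal stability against DMSO controls, with values from duplicates.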

[2] = compound: CC1=C(C=C(C=C1)NC(=O)C2=CC(=CC=C2)N(C)C)NC(=O)C3=CC=C(C=C3)O
How it was run: as §1

[3] = compound: CC1=CC=C(C=C1)SC2=C3C=C(SC3=CN=C2)C(=O)N
How it was run: as §1

[4] = compound: CC1=NC(=CC=C1)C2=C(N=C(N2)C(C)(C)C)C3=CC4=NC=CN=C4C=C3
How it was run: as §1

[5] = compound: CCCCN(Cc1ccc(C(=O)NO)cc1)C(=O)Nc1ccccc1 [Nexturastat A]
How it was run: as §1

[6] = compound: CCCS(=O)(=O)Nc1ccc(F)c(C(=O)c2c[nH]c3ncc(-c4ccc(Cl)cc4)cc23)c1F [vemurafenib]
How it was run: as §1

[7] = compound: CCCS(=O)(=O)Nc1ccc(F)c(C(=O)c2c[nH]c3ncc(Cl)cc23)c1F
How it was run: as §1

[8] = compound: CCCc1cc(C)[nH]c(=O)c1CNC(=O)c1cc(-c2ccnc(N3CCN(C)CC3)c2)cc2c1cnn2C(C)C
How it was run: as §1

[9] = compound: CCN(CC)Cc1ccc2cc(COC(=O)Nc3ccc(C(=O)NO)cc3)ccc2c1 [givinostat]
How it was run: as §1

[10] = compound: CCN(CCCOc1ccc2c(Nc3cc(CC(=O)Nc4cccc(F)c4)[nH]n3)ncnc2c1)CCOP(=O)(O)O [barasertib]
How it was run: as §1

[11] = compound: CC[C@@H]1C(=O)N(C)c2cnc(Nc3ccc(C(=O)NC4CCN(C)CC4)cc3OC)nc2N1C1CCCC1
How it was run: as §1

[12] = compound: CC[C@@H]1C(=O)N(C)c2cnc(Nc3ccc(C(=O)N[C@H]4CC[C@H](N5CCN(CC6CC6)CC5)CC4)cc3OC)nc2N1C(C)C [volasertib]
How it was run: as §1

[13] = compound: CC[C@H](C)N1C=C(C2=C(C=C(C=C21)C3=CN=C(C=C3)N4CCNCC4)C(=O)NCC5=C(C=C(NC5=O)C)C)C
How it was run: as §1

[14] = compound: CC[C@H](C)[C@@H](C(=O)N[C@@H]([C@@H](C)O)C(=O)N[C@@H](CC(C)C)C(=O)[C@]1(CO1)C)NC(=O)[C@H]([C@@H](C)CC)N(C)C(=O)C [epoxomicin]
How it was run: as §1

[15] = compound: CCn1c(C(=O)N(C2CC2)C2CC2)cc2c3c(ncn3C)c(Nc3cc(C)n(C)n3)nc21
How it was run: as §1

[16] = compound: CCn1cc(-c2ccnc3[nH]c(-c4cccc(CN(C)C)c4)cc23)c(-c2ccc(NC(=O)N(C)C)cc2)n1
How it was run: as §1

[17] = compound: CN(C)CC(=O)Nc1ccc2[nH]c(=O)c3ccccc3c2c1
How it was run: as §1

[18] = compound: CN(CCOC1=CC=C(C=C1)C[C@H]2C(=O)NC(=O)S2)C3=CC=CC=N3 (racemic) [rosiglitazone]
How it was run: as §1

[19] = compound: CN1C2=C(C3=C1C(=O)N(N=C3)CC4=CC(=CC=C4)N)SC(=C2)S(=O)C
How it was run: as §1

[20] = compound: CN1CCC(CNc2ccc3ncc(-c4cccc(OC(F)(F)F)c4)n3n2)CC1
How it was run: as §1

Measured: log2 fold change

AK6 (UniProt Q9Y3D8)
UniProt Q9Y3D8, sequence (Q9Y3D8 whole entry, looked up): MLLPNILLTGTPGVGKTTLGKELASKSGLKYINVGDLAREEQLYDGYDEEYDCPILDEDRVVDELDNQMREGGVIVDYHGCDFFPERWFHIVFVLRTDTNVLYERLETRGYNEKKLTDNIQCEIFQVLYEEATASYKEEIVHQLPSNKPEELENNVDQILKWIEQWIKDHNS
active: [12] -0.438
inactive: [1] 0.02 | [2] -0.04 | [3] 0.012 | [4] 0.032 | [5] -0.056 | [6] 0.1 | [7] 0.053 | [8] 0.076 | [9] 0.083 | [10] 0.138 | [11] -0.304 | [13] -0.001 | [14] 0.08 | [15] -0.081 | [16] -0.007 | [17] 0.148 | [18] 0.074 | [19] 0.027 | [20] -0.322

AKAP8L (UniProt Q9ULX6)
inactive: [1] -0.124 | [2] -0.007 | [3] -0.092 | [4] 0.005 | [5] 0.054 | [6] 0.069 | [7] 0.067 | [8] 0.02 | [9] 0.004 | [10] 0.047 | [11] -0.14 | [13] 0.059 | [14] 0.072 | [15] -0.074 | [16] -0.039 | [17] 0.043 | [18] 0.101 | [19] 0.171 | [20] -0.25
active: [12] -0.394

ABCB6 (UniProt Q9NP58)
inactive: [1] 0.085 | [2] -0.084 | [3] 0.019 | [4] 0.019 | [5] 0.001 | [6] 0.073 | [7] -0.022 | [8] -0.041 | [9] -0.002 | [10] 0.008 | [11] -0.131 | [12] -0.051 | [13] 0.001 | [14] -0.009 | [15] 0 | [16] -0.019 | [17] 0.061 | [18] 0.027 | [19] -0.053 | [20] -0.123

ANP32E (UniProt Q9BTT0)
UniProt Q9BTT0, sequence (Q9BTT0 whole entry, looked up): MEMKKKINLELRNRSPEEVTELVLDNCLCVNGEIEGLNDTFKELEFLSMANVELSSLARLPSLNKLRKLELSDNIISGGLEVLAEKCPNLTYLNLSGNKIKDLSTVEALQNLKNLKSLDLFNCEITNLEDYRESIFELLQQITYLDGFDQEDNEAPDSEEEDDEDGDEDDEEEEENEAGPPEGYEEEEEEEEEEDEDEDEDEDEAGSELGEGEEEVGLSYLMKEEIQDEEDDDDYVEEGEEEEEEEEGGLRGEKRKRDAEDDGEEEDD
active: [12] -0.499
inactive: [1] 0.041 | [2] -0.098 | [3] 0.091 | [4] -0.02 | [5] -0.11 | [6] 0.091 | [7] 0.035 | [8] -0.001 | [9] 0.112 | [10] 0.076 | [11] -0.132 | [13] 0.04 | [14] 0.054 | [15] -0.085 | [16] -0.128 | [17] -0.051 | [18] -0.025 | [19] -0.058 | [20] -0.147

ATP6AP1 (UniProt Q15904)
UniProt Q15904, sequence (Q15904 whole entry, looked up): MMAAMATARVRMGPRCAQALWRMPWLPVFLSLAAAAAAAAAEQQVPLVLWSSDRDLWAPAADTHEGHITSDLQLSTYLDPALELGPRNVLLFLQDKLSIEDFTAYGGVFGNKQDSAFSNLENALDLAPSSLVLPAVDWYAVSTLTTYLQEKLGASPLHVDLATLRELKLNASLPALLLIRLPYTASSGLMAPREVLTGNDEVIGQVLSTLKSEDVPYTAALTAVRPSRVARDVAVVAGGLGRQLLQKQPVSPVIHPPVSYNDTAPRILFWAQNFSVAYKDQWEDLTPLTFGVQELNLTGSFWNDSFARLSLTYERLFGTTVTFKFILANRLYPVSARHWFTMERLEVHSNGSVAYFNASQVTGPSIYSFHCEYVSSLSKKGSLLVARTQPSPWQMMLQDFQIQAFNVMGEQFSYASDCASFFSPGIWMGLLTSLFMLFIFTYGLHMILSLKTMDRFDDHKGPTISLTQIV
inactive: [1] 0.009 | [2] -0.025 | [3] 0.004 | [4] -0.027 | [5] 0.114 | [6] -0.003 | [7] -0.018 | [8] -0.009 | [9] 0.038 | [10] 0.016 | [11] -0.05 | [12] -0.02 | [13] 0.033 | [14] 0.09 | [15] 0.011 | [16] 0.037 | [17] -0.074 | [18] 0 | [19] 0.098 | [20] 0.016

AGPS (UniProt O00116)
UniProt O00116, sequence (O00116 whole entry, looked up): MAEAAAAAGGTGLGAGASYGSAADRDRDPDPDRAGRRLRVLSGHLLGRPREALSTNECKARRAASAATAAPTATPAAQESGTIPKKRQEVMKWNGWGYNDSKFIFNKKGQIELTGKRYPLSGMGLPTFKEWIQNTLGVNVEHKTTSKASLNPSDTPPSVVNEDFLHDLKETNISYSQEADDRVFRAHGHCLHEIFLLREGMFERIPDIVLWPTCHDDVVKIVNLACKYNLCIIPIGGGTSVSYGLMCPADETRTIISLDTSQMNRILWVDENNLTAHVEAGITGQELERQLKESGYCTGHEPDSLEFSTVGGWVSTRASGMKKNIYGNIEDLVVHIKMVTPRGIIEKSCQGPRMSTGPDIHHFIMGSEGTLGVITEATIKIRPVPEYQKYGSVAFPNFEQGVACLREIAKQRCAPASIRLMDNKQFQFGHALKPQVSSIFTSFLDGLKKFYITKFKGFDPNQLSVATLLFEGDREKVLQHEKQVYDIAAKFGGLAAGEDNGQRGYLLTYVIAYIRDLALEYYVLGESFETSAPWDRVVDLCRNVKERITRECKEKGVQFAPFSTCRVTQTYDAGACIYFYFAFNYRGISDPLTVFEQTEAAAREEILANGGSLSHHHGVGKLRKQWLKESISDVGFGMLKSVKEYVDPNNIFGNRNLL
inactive: [1] 0.126 | [2] 0.012 | [3] 0.013 | [4] -0.001 | [5] -0.084 | [6] 0.02 | [7] 0.041 | [8] -0.043 | [9] -0.033 | [10] 0.06 | [11] -0.005 | [12] -0.021 | [13] 0.002 | [14] 0.031 | [15] 0.018 | [16] -0.102 | [17] 0.039 | [18] 0.055 | [19] -0.09
active: [20] -0.212

AAR2 (UniProt Q9Y312)
UniProt Q9Y312, sequence (Q9Y312 whole entry, looked up): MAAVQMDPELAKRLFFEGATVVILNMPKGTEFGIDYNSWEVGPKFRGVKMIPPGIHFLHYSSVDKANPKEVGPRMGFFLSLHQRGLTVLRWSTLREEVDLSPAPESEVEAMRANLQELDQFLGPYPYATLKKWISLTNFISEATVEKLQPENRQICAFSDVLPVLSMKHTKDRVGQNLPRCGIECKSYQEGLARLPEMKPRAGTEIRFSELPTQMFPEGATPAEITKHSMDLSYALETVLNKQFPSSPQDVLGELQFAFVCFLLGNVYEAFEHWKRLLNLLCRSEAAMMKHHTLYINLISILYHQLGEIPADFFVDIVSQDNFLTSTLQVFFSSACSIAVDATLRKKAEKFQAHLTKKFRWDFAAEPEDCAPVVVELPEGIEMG
inactive: [1] -0.01 | [2] -0.026 | [3] -0.032 | [4] -0.035 | [5] 0.074 | [6] -0.018 | [7] 0.021 | [8] -0.105 | [9] 0.018 | [10] -0.023 | [11] -0.032 | [12] -0.016 | [13] -0.03 | [14] 0.037 | [15] -0.038 | [16] 0.106 | [17] -0.001 | [18] 0 | [19] -0.087 | [20] -0.096

ADPRHL2 (UniProt Q9NX46)
UniProt Q9NX46, sequence (Q9NX46 whole entry, looked up): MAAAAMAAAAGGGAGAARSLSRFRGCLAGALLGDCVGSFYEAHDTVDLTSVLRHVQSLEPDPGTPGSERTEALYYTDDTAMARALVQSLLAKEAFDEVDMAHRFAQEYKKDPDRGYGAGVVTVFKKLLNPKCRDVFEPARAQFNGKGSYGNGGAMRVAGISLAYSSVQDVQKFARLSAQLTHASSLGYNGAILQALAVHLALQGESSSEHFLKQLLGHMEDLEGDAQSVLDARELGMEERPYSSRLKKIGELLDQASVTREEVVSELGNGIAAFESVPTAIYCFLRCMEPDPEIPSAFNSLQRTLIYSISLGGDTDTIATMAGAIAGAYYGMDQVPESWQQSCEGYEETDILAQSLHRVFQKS
inactive: [1] 0.022 | [2] -0.06 | [3] 0.007 | [4] 0.111 | [5] -0.077 | [6] 0.126 | [7] 0.076 | [8] -0.003 | [9] 0.004 | [10] 0.043 | [11] -0.027 | [12] 0.071 | [13] -0.028 | [14] 0.145 | [15] -0.05 | [16] -0.093 | [17] 0.116 | [18] 0.002 | [19] -0.042 | [20] 0.133

ARFGAP1 (UniProt Q8N6T3)
UniProt Q8N6T3, sequence (Q8N6T3 whole entry, looked up): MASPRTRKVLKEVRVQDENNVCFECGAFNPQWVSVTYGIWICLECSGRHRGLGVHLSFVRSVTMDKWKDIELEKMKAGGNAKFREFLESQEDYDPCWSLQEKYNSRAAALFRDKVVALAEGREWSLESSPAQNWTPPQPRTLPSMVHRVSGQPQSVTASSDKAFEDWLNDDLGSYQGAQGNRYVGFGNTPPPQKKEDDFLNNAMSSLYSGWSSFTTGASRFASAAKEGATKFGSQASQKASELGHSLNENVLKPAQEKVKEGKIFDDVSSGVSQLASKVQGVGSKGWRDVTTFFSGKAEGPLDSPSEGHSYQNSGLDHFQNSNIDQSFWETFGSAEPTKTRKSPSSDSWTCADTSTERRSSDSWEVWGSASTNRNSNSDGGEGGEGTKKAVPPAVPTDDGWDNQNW
inactive: [1] -0.053 | [2] -0.168 | [3] 0.107 | [4] 0.034 | [5] 0.038 | [6] 0.085 | [7] 0.124 | [8] 0.016 | [9] 0.029 | [10] 0.1 | [11] -0.182 | [13] 0.056 | [14] 0.026 | [15] -0.042 | [16] 0.008 | [17] 0.036 | [18] -0.003 | [19] -0.016 | [20] 0.068
active: [12] -0.545

BCLAF1 (UniProt Q9NYF8)
UniProt Q9NYF8, sequence (Q9NYF8 whole entry, looked up): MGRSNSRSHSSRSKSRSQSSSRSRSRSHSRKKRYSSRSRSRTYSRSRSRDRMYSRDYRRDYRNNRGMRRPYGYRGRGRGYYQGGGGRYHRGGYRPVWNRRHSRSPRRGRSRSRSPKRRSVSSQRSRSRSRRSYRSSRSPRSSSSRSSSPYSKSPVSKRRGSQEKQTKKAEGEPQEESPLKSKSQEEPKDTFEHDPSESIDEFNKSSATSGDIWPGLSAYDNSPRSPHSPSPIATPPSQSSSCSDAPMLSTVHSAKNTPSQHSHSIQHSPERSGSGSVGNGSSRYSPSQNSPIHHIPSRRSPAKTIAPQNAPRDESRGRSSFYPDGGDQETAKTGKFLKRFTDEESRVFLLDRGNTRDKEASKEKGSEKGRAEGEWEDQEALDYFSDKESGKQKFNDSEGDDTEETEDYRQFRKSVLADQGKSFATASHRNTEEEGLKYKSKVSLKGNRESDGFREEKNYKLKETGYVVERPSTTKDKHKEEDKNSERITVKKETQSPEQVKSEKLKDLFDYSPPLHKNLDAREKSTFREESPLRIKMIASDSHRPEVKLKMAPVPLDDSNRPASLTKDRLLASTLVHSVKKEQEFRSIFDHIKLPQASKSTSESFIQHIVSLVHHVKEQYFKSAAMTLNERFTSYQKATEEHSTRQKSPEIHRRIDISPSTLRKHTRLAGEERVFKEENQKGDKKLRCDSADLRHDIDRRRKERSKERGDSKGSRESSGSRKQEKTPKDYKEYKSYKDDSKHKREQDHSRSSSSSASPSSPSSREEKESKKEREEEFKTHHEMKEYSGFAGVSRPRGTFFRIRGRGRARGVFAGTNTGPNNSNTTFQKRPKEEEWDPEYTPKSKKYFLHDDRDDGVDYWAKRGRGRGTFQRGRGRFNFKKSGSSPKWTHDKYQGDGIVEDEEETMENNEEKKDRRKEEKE
inactive: [1] 0.012 | [2] -0.102 | [3] 0.004 | [4] 0.128 | [5] 0.098 | [6] 0.225 | [7] 0.097 | [8] 0.009 | [9] 0.137 | [10] -0.071 | [11] -0.089 | [12] -0.08 | [13] 0.024 | [14] -0.027 | [15] -0.016 | [16] -0.002 | [17] 0.099 | [18] 0.018 | [19] -0.015 | [20] 0.024

ADD1 isoform 3 (UniProt P35611)
UniProt P35611, sequence (P35611 whole entry, looked up): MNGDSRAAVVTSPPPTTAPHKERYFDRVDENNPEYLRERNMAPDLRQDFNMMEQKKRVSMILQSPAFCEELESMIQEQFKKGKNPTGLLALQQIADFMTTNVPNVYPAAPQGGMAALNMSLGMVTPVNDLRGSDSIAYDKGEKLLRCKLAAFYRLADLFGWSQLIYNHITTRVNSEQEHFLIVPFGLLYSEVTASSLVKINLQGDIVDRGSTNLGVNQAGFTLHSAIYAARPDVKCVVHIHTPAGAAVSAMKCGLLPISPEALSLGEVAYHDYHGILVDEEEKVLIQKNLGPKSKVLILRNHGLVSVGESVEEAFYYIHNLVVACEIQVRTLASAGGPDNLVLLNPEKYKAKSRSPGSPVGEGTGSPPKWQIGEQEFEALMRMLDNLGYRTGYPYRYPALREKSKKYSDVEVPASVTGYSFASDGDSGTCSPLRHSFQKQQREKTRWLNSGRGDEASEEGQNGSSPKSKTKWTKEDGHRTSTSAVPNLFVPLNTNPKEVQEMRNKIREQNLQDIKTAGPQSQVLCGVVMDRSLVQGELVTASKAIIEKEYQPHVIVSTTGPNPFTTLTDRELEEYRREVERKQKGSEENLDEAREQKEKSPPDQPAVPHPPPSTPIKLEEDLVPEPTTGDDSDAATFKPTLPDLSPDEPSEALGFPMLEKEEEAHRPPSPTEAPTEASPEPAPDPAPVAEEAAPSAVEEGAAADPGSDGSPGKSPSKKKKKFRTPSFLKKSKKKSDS
inactive: [1] -0.015 | [2] -0.031 | [3] -0.026 | [4] 0.015 | [5] 0.025 | [6] -0.059 | [7] 0.013 | [8] -0.025 | [9] -0.015 | [10] -0.022 | [11] 0.077 | [12] 0.015 | [13] -0.015 | [14] -0.012 | [15] -0.007 | [16] 0.011 | [17] -0.039 | [18] -0.004 | [19] -0.055 | [20] 0.053

ANKRD29 (UniProt Q8N6D5)
UniProt Q8N6D5, sequence (Q8N6D5 whole entry, looked up): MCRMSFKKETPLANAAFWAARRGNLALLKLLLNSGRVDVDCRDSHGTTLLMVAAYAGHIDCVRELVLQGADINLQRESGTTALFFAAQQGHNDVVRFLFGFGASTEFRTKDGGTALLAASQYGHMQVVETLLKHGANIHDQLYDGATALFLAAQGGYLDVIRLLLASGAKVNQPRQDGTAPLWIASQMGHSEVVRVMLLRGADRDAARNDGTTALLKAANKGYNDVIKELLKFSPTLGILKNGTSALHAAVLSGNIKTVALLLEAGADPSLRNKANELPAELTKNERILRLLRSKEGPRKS
inactive: [1] 0.046 | [2] 0.022 | [3] 0.027 | [4] -0.035 | [5] 0.371 | [6] -0.064 | [7] -0.031 | [8] -0.073 | [9] 0.247 | [10] -0.124 | [11] -0.021 | [12] -0.27 | [13] -0.152 | [14] 0 | [15] -0.137 | [16] -0.233 | [17] 0.025 | [18] 0.111 | [19] -0.039 | [20] -0.043
